Source: PubChem BioAssay AID1347426 (Functional Genomics Laboratory (NCATS/FGL), 2020)
The whole screen tested about 31,000 sequences, of which about 1,400 (4.5%) were called active. Many of the other results were omitted from the sample, so actives are more common in it than they were. Values without a mark were called inactive.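 Rule for the calls: active = median seed-adjusted z-score above 1 or below -1; inactive = the rest.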

Test: Novel Modifiers of Survival Motor Neuron (SMN) Protein: Gene Identification via Genome-wide siRNA Screen;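 note: luminescence tracks full-length SMN protein made from the SMN2 reporter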
Details: HEK293T SMN2-luciferase reporter, siRNA knockdown, 72 h; actives lie on both sides
How it was run: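 Genome-wide siRNA screen (10418 genes, 3 siRNAs each, 1 pmol per well) by reverse transfection in HEK293T cells stably carrying an SMN2-luciferase reporter; luminescence after 72 hours, normalized to negative-control siRNA, log10-transformed, MAD-scored.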

| Sequence | median seed-adjusted z-score |
| --- | --- |
| CAACCUUAUUAUCAUUGAATT against SF3B3 | -2.53 (active) |
| GCUGUGAACUGACUCUGCATT against UROD | 1.11 (active) |
| CAGAAUCAGCUGGAAGAAATT against BAIAP2 | -0.0497 |
| GAGCUGUAUUUCUAUGUCATT against PLXNA3 | 0.255 |
| UGCCCGCUGUAGAUGAGAATT against APOC2 | -0.0599 |
| CACUUACGGUGUGAAAGGATT against SOX5 | 0.123 |
| ACAACUUCCUGGUCGCUGATT against GPR62 | 0.0306 |
| GCAUUGCAGAGAACCGACATT against METTL7A | 0.278 |
| GACCAGAUGUGGAUGUAAATT against MIB1 | 0 |
| GGUCCAACAUGCAAUCCAATT against EDEM3 | 0.119 |
| GACUGGGUCUGGUAAAACATT against DHX15 | 1.36 (active) |
| GCAGAGACACCUUGAAGUATT against GAD1 | 0.101 |
| CCCUAAAGUUAAUCACCCATT against NUCB2 | 0.45 |
| GGCUAUAUCGUCACAAUGATT against ABCA4 | -1.09 (active) |
| GAACCUCUCUGAAACUGCUTT against PBLD | -0.0809 |
| UCCCAAACCUUCACCAUCATT against THAP8 | -0.872 |
| CCACUUUAAUAAACGUGCUTT against TIMM10 | 0.0738 |
| CCAGUUCGCUAUCACCAAATT against MATN1 | -0.271 |
| GGUUCUAUAGCAGACAAUATT against LOC81691 | -0.285 |
| ACAGUGUAUUCAAACAGUATT against NGF | -0.325 |
| CAAGAAUUCCGAUUUCCAATT against GNGT2 | -0.289 |
| GGCUGGAUGUCAUUGAGAATT against SRGAP3 | -0.0961 |
| GGCACUCCAUGCUCACUGUTT against AGPAT1 | -1.38 (active) |
| CCCUCGACAGAGUCAGUUUTT against NPC1 | -0.195 |

| Sequence | median seed-adjusted z-score |
| --- | --- |
| CAGAUAUUAUGAAGAAUUUTT against GALNS | 0.0287 |
| CCAGCAUCCCUAGCUCAGATT against SYVN1 | -1.41 (active) |
| GGAUCAAGACGUGAACGAUTT against CPSF6 | -2.38 (active) |
| CCCAAUCAGUAAGAACCAATT against CEACAM1 | -0.211 |
| UCAUCACAGCGGUACUGUATT against ITGAX | -0.0677 |
| CUAUGUACCGCUUCACUGATT against MMP9 | -1.15 (active) |
| AGAGCACAUCAAAUCAGAATT against PAX2 | 0.341 |
| GCCUUGCUGUUAAAGGGCATT against PARP2 | -0.366 |
| CGAUGCUUGUCAGUCCCAATT against NOTCH4 | -0.384 |
| GGACCAAGCCCUAAAGGAATT against 4-Sep | -0.0124 |
| CAAGAUCCAGGACACCAAATT against MAP4K1 | 0 |
| GCAGAAUUCUCCUACCAAATT against ENTPD3 | -0.28 |
| GGAAAUCUGAAGACGAUAATT against CCAR1 | -1.18 (active) |
| CCAGUUUCAUUAUACAUCATT against ZNF211 | -0.173 |
| CAGUGUUAAUGACCGAAGATT against EIF4G1 | -0.978 |
| UUUUGUUCAUAUAACGUCATT against IFNA1 | -0.625 |
| AGCCGUGGAUGGUAGAUCUTT against ZNF2 | -0.119 |
| GCAUCUUUCUGAGUUCACUTT against SLC22A11 | 0 |
| GUGUGAUUCUUGGAGCAAATT against PLD2 | -0.743 |
| GUCACGUCUUGAUACCUCUTT against ACAD8 | 1.06 (active) |
| GAAUGGACUGGUACCUAUUTT against ALDOB | -1.34 (active) |
| GAUGAUUACAUAUCAGAGATT against ZNF630 | -0.533 |
| UGCACGAUCUUCUACCCAATT against TKTL1 | -0.495 |
| CCCUAAAUGUAUCUCGGAATT against GRIN3A | 0.241 |

| Sequence | median seed-adjusted z-score |
| --- | --- |
| CACGGGAUAUGGAACGAAATT against CXCR7 | -0.511 |
| GAAUGGUCGUGGAUUCACATT against MAPKAPK5 | 0.489 |
| CGAUGGUUGACAAUCCAGATT against NDUFS5 | -1.35 (active) |
| GCAGGAGACUCAAAGAUUUTT against DDO | -0.202 |
| CCAGCUCUGGAAUUAGAUATT against NRBP1 | -1.13 (active) |
| GACUUUCACAGUUCACCGATT against KCTD3 | 0.603 |
| AGUACGGACAGAUCUCUGATT against CIRBP | -0.701 |
| CUGUAGAACUAGUCCUUAUTT against PRKRIR | 0 |
| GGUAAUAAAUGGGUUGGAATT against PTGR2 | 0.14 |
| GAAAACCCUUGUAAGUAUATT against ZNF354A | 0.401 |
| GCACAGGACAGACAGGCUATT against SRC | -0.0246 |
| CCUCGAUUCUUAAAGACGATT against RELN | 0.207 |
| GGAGACUUCUUACCCACCATT against PSMD4 | 1.46 (active) |
| CAAGGACAACUCAAACUUATT against PRKACA | -0.137 |
| GAUGAGUGCUGCUUCCGGATT against IGF1 | 0.559 |
| GCAGCUGUUUGGAACCAAATT against TRIM47 | 0.707 |
| GCAUUGCCGAGAUCCAUGATT against PIK3R2 | 0.421 |
| GAGAUUACAUAAACGGAGATT against PARP11 | 0.192 |
| CCCAAUGCCUGUUUAUUCATT against POLR2J3 | -5.42 (active) |
| GCACUGAUGACAACAACUATT against HTR1F | -0.127 |
| AGAACAUCAUCGCGCGGGATT against FOXB1 | 0.223 |
| GGAUGUGCACUCUCAUUGATT against COPA | -0.807 |
